The record followed here is PubChem BioAssay AID1259341 (Broad Institute, 2017).

Activity calls are given as the source filed them.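 How the source made its calls: active means activity change under -35% in any replicate well, with more than 20 beads read in that well; inactive means the rest.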

The target of the assay is Caspase recruitment domain-containing protein 9 (Homo sapiens) + E3 ubiquitin-protein ligase TRIM62 (Homo sapiens) (UniProt Q9H257+Q9BVG3). Kind of assay: disruptors of CARD9-TRIM62 binding, primary screen, cell lysate, HEK293FT lysates, Luminex bead ELISA (AID 1259341).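 Further: PE anti-Flag signal of Flag-CARD9 captured by myc-TRIM62 beads.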 The note with it: PE fluorescence, hits give low values, concentration not given here. (In general: In an ELISA, binding on a coated surface is turned into a signal by an enzyme label.)
Caspase recruitment domain-containing protein 9 (Homo sapiens) + E3 ubiquitin-protein ligase TRIM62 (Homo sapiens), sequence (Q9BVG3 whole entry, looked up, the tested form may be a part): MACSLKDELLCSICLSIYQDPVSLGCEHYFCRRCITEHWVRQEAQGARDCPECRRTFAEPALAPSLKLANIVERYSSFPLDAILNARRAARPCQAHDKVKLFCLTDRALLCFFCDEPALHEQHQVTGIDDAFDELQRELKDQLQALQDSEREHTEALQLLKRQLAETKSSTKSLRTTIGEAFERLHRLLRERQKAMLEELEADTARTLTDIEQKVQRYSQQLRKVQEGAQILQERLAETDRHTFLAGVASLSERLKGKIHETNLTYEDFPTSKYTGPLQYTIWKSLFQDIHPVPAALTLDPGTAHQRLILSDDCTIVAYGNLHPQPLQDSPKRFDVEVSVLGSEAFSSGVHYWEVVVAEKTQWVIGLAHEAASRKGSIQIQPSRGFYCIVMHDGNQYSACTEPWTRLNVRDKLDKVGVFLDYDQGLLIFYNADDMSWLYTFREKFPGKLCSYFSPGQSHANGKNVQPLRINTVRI
Caspase recruitment domain-containing protein 9 (Homo sapiens) + E3 ubiquitin-protein ligase TRIM62 (Homo sapiens), sequence (Q9H257 whole entry, looked up, the tested form may be a part): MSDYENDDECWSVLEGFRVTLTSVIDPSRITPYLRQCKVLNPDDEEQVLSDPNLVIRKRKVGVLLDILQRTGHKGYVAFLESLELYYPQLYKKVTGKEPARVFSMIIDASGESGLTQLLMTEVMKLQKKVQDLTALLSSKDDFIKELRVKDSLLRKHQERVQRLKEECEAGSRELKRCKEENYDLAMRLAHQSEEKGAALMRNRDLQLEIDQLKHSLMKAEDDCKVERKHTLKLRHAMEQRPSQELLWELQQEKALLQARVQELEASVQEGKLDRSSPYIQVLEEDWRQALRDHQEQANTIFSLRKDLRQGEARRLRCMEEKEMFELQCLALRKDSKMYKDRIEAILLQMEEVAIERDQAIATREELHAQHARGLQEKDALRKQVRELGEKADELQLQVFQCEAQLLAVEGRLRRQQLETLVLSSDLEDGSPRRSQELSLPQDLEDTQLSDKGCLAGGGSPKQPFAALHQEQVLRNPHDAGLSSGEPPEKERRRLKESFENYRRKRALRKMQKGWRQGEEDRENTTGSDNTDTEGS
For `CCCc1oc(C(=O)O)cc1CN`, the activity change, negative = inhibition is -4.57% (inactive).
As for `O=C(Cn1cncc1-c1ccc([N+](=O)[O-])cc1)Nc1ccccc1F`, the figure is 4.4% (inactive); as for `Cn1nnnc1SCCNCc1ccc(-c2cccc(C(F)(F)F)c2)o1`, -0.39% (inactive); as for `N#CCSc1nc2c(c(=O)n1Cc1ccco1)C1(CCCC1)Cc1ccccc1-2`, -5.29% (inactive).
As for `O=c1oc(-c2ccccc2)nc2sc3c(c12)CCC3`, the figure is 0.684% (inactive).
For the molecule `CCCN1CCCn2nc(CNC(=O)[C@@H](N)Cc3ccc(O)cc3)cc2C1`, the activity change, negative = inhibition was -26.6% (inactive).
Next, `Cc1c(/C=C/c2nc3ccccc3c(=O)n2-c2ccccn2)c2ccccc2n1C`: -1.2% (inactive).
With `Cc1ccc(-c2nn(-c3ccccc3)cc2CN(Cc2ccccc2)C(=O)CCC(=O)O)o1`, the activity change, negative = inhibition was 7.87% (inactive).
As for `Cc1ccccc1C(=O)Nc1cnc(N2CCC(C(N)=O)(N3CCCCC3)CC2)c(C(=O)O)c1`, the figure is -48.4% (active); as for `N#Cc1c(-c2ccco2)cc(-c2ccccn2)nc1N`, 1.52% (inactive).
`Cc1ccsc1[C@@H]1CCN(Cc2ccc(-c3ccn[nH]3)o2)C[C@H]1O`: the activity change, negative = inhibition is 0.0372% (inactive).
As for `O=S(=O)(Nc1nccs1)c1ccc(-n2cccc2)cc1`, the activity change, negative = inhibition is 3.9% (inactive).
As for `CC1=CCC(C(=O)O)C(C(=O)NC2CCCCC2)C1` (configuration not stated), the figure is -6.81% (inactive).
As for `O=C(Nc1cccc2ccccc12)NC1CC1`, the activity change, negative = inhibition is -2.1% (inactive).
Next, `Cc1cc(C(=O)NCc2ccco2)on1`: -1% (inactive); `Nc1cc2c(cc1-n1cccc1)OCCO2`: 4.12% (inactive); `On1c(-c2ccco2)nc2c1CCc1nonc1-2`: -2.2% (inactive).
